# Data reported in PMC12136788.
# Numbering of substitutions follows the chain as printed. The full ranking holds about 5,800 sequences; the median of “enrichment r” is about 0.68, and the highest 2% start at about 11. This excerpt belongs to a sample that is enriched for the highest values.
# T1: UNK ZnF1-6 (called full-length) (human, UniProt Q9C0B0 30-357)
# T1 sequence: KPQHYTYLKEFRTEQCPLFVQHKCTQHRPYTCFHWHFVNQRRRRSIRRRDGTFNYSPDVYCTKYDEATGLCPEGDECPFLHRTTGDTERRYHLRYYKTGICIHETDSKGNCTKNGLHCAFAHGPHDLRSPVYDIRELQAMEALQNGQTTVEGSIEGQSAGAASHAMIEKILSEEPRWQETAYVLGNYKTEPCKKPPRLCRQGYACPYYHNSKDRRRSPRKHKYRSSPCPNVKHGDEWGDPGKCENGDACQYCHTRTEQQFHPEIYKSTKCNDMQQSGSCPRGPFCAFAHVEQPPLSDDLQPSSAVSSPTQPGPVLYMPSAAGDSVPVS
# B1: ENSG00000099904:stop:overlap|stop_codon|ENSG00000099904|stop_codon|NA|stop_codon (ssRNA)
# RNA: GGGAGUUCUACAGUCCGACGAUCGGGCCAUGUGCCGCCUGCACUUGGCUGCCUCCAGUCUUUUCCCCAGCCUCUCGGGGCCCUAGCAGGAUGACAAGUAGGCGGCUCUGGGGCCCAGGACAGCCCAGCUGGGGACCCAGGAGGCAACAGAGGAUUGAGCAUCA
# B2: chr2:216675367:216675485:-|3pUTR|ENSG00000115461|msi1|FALSE|unique (ssRNA)
# RNA: GGGAGUUCUACAGUCCGACGAUCGCCAGGCAGAGGCCAGCCCUCCGUGGUGCACACAGCACGCGCCUCAGUCCAUCCCAUUUUAGUCUUUAAACCCUCAGGAAGUCACAGUCUCCGGACACCACACCACAUGAGCCCAACAGGCAACAGAGGAUUGAGCAUCA
# B3: chr15:63775065:63775180:-|CDS|ENSG00000103657|unk|FALSE|unique (ssRNA)
# RNA: GGGAGUUCUACAGUCCGACGAUCUGGUUCAGCAGAUGUCCAUUCUGUUAGUGAACGCCCCCGGUCAAGCACUGAUGCACUUAUAGAAAUGGGUGUUCGAACUGGUCUAAGUUUAUUAUUUGCGCUUCUAAGACAAAGUUGGAUCAACAGAGGAUUGAGCAUCA
# B4: chr14:77132432:77132533:-|3pUTR|ENSG00000177108|unk|total|mutant (ssRNA)
# RNA: GGGAGUUCUACAGUCCGACGAUCUGUGAUUGCUGGACCCAGAGGCAAGAUCUGCAGAGAUGCCUGUGAGAUAUUUGCUUUCCCCGAGGGGAGUGUGGGCAUGGGAGGGGUCUGAAAAUCAGGACCCAACCCAGCCACUGAAGACAACAGAGGAUUGAGCAUCA
# B5: chr13:51761002:51761103:+|3pUTR|ENSG00000139668|unk|FALSE|unique (ssRNA)
# RNA: GGGAGUUCUACAGUCCGACGAUCACGGCAAGAUUGUAAUCCUGCUGUAUUCCUCGCCCUCUGUAUUCUAUCCCUUUAAAAACUAGAUAUUUAAACAUUUUAUCCUAAUGUGUUUCAUCAGAACACUUUGCACACUUUCUUACUCAACAGAGGAUUGAGCAUCA
# B6: chr3:25596636:25596694:+|3pUTR|ENSG00000077092|msi1_unk|FALSE|overlapping (ssRNA)
# RNA: GGGAGUUCUACAGUCCGACGAUCUCCCCAGUACCUUCAGUUCCAGGAUUUAAAAUGCAAGAAAAAACAUUUUUACUGCUGCUUAGUUUUUGGACUGAAAAGAUAUUAAAACUCAAGAAGGACCAAGAAGUUUUCAUAUGUAUCCAACAGAGGAUUGAGCAUCA
# B7: chr2:74214837:74214938:+|3pUTR|ENSG00000065911|msi1_unk|total|mutant (ssRNA)
# RNA: GGGAGUUCUACAGUCCGACGAUCCUGUCCUUUUGAGGCUCCGUCAGUUUAUUGGGAAAAUGUUCCGGAUUAUUCCUUGCUAUCCGUACUCAUUUUAUGUAUGUUACCCUUCAGUAAGUUCUCCCCAUUUCCGUUUUCCCGGACCAACAGAGGAUUGAGCAUCA
# B8: ENSG00000147536:stop:overlap|stop_codon|ENSG00000147536|stop_codon|NA|stop_codon (ssRNA)
# RNA: GGGAGUUCUACAGUCCGACGAUCUCCGCUACGUCCUCAGCAGCUACUUGCGGUGUCGCCUCAUGAAGUUCCCAAACCAGAUCUAGAUUCUUACGUGUUUCUGAGAGUGAGAGAACGACAAGAAAACAUACUGGUAGAACCAGACAACAGAGGAUUGAGCAUCA
# B9: chr2:74214837:74214938:+|3pUTR|ENSG00000065911|msi1_unk|FALSE|overlapping (ssRNA)
# RNA: B7 RNA with C40U, C41A, C64U, C65A, C83U, C84A, C130U, C131A, C138U, C139A
# B10: ENSG00000137168:stop:overlap|stop_codon|ENSG00000137168|stop_codon|NA|stop_codon (ssRNA)
# RNA: GGGAGUUCUACAGUCCGACGAUCCAAACUCCCAGGACCGCCCUGUGGACGACGUGAAGAUCAUUAAGGCAUACCCUUCUGGGUAGACUUGCUACCCUCUUGAGCAGCUCUUCUGAGAUGGCCCCAGUGAACCAGCUUCUAGAUCAACAGAGGAUUGAGCAUCA
# B11: chr6:15520333:15520434:+|3pUTR|ENSG00000008083|unk|FALSE|unique (ssRNA)
# RNA: GGGAGUUCUACAGUCCGACGAUCCUUGCUGUAGGAUUCAAGCUGUCUUUGCACUAGCUCUAAAGAAGAUUUUCUUCUGGUUUUAGAGAACUAAUUUUGUUUUAGCAUUAAACUGUUGAACUUUUUUUUGUACUUAGAAAACCUCAACAGAGGAUUGAGCAUCA
# B12: chr7:7234405:7234460:+|CDS|ENSG00000106392|msi1_unk|FALSE|overlapping (ssRNA)
# RNA: GGGAGUUCUACAGUCCGACGAUCAAUUUUUUAACCUUCCUCUGUGGAUCAGCAAUAGGAUUUCUUUUAUGUUCUCAGCUAUUUAGUAUUUUGUUGGGAGAAAAGGUUGACACCCAGCCUAAUGUUCUUCAUAAUGAUCCUCAUCAACAGAGGAUUGAGCAUCA
# B13: ENSG00000070961:be:win_6151|3pUTR|ENSG00000070961|bound_else_gene|NA|bound_elsewhere_windowed (ssRNA)
# RNA: GGGAGUUCUACAGUCCGACGAUCCAAUCACUUUUUCUCUUUUAUCCUCUAACCAAAAAAUUGUUUAAUUUUGCAUCCCAAAUGUUUUUAAUCUUUGUAUAUUUUUUAAAAAUCCUUUUCUCCUCAUCAUUGCCUUUUUUGUGGCAACAGAGGAUUGAGCAUCA
# B14: chr6:43186014:43186115:+|CDS|ENSG00000112659|msi1|total|mutant (ssRNA)
# RNA: GGGAGUUCUACAGUCCGACGAUCCUGCUUUUCUCCUUGGUGAAGCGCUACCUUUGUGUCACGUCCCUCCUGGAUCAGCUGAACCGCAGUCCAGAGCUGGGAGCUGGAGACCAAAGCUCCCCAUGUGCCACAAGAGAGAAAAGCCAACAGAGGAUUGAGCAUCA
# B15: chr8:22006364:22006465:+|3pUTR|ENSG00000130227|msi1|total|mutant (ssRNA)
# RNA: GGGAGUUCUACAGUCCGACGAUCUGUUGCUGCCCGUUGUACACAUCUCCCGUUCAGCUCUUGCCCACGGGACACUCAUCAAUCCGGUUUUAUUUUUAUUUCUUUCCUCUACCCCCAGAAACAAGCCUGUUAAUUUUUUUUCCUCAACAGAGGAUUGAGCAUCA
# B16: chr8:22006364:22006465:+|3pUTR|ENSG00000130227|msi1|FALSE|unique (ssRNA)
# RNA: B15 RNA with C33U, C34A, C49U, C50A, C83U, C84A
# B17: chr19:44386474:44388102:-|CDS|ENSG00000267508|control|control|control (ssRNA)
# RNA: GGGAGUUCUACAGUCCGACGAUCGGCAUGUGGUAAGGGCUUCAGUCGUAAUUCAUACCUCCUUGCCCAUCAGAGAGUGCAUAUAGAUGAGACACAGUACACACACUGUGAGCGUGGAAAGGACCUUCUGACUCAUCAAAGACUCAACAGAGGAUUGAGCAUCA
# B18: ENSG00000198589:be:win_1001|CDS|ENSG00000198589|bound_else_gene|NA|bound_elsewhere_windowed (ssRNA)
# RNA: GGGAGUUCUACAGUCCGACGAUCUCAACACUAGCGAUACCUUUGACAAAUGUUUCCUGGGCUCAUCAGAAACAGCAGAUGCUAAUAGAGUAUUCUGUGGUCAGAUGACUGCAGUUUACCUUUUCAGUGAAGCUCUAAAUGCAGCAACAGAGGAUUGAGCAUCA
# B19: chr1:114568131:114568247:-|CDS|ENSG00000116752|unk|total|mutant (ssRNA)
# RNA: GGGAGUUCUACAGUCCGACGAUCUUCCCGUUGGGUAUCCCUGGUCAGUAAGAAUUAUGAGAUUGAACGGACUAUUGUUCAGCCCGAAAAUGAAAUCUAUCAAAUUAAGCAGCAACAUGGAGAGGCAAACAAAGAAAACAUCCGCAACAGAGGAUUGAGCAUCA
# B20: chr11:85659139:85659240:-|3pUTR|ENSG00000137504|msi1|FALSE|unique (ssRNA)
# RNA: GGGAGUUCUACAGUCCGACGAUCGUCUGAUUUAGUAAAAUUUUAAAGCUAAAUAAUCUGAUGACUCUUGAAAGUUUAAUUGGUAGUAUGACAUUUAUGUUUUUUUCCCCCAGACUCACAGCCAAUACAAAGUUUUGAGACUCCCAACAGAGGAUUGAGCAUCA
# B21: ENSG00000124766:be:win_2851|3pUTR|ENSG00000124766|bound_else_gene|NA|bound_elsewhere_windowed (ssRNA)
# RNA: GGGAGUUCUACAGUCCGACGAUCUAAUCAGAUGCCAUUUUAUAUGUGGACGUAUUUAUACUGGCCAAACAUAUUUUUUCUUUUGUCCCUUUUUUUCUUUCCUUUCUUUUUACUUCCUUUAUUUCUUUAUUCCUUCCUUUUCCUCAACAGAGGAUUGAGCAUCA
# B22: chr2:27041412:27041530:+|3pUTR|ENSG00000119777|msi1_unk|FALSE|overlapping (ssRNA)
# RNA: GGGAGUUCUACAGUCCGACGAUCACUUCAAAAUGCCCAGCCUGCCCCAAAUGCCUCUAAGCCCCUCCCUGUCCCCUCCCUUGUAGUCCUACUUCUUCCAACUUUCCAUUCCCCAUCAUGCUGGGGGUCUUGGUCACAAGGCUCCAACAGAGGAUUGAGCAUCA
# Biological target: T1, UNK ZnF1-6 (called full-length)
# Experiment: nsRBNS (natural sequence RNA bind-n-seq); RBNS binding buffer (assumed for nsRBNS): 25 mM Tris pH 7.5, 150 mM KCl, 3 mM MgCl2, 0.01% Triton X-100, 500 ug/ml BSA, 20 U/ml SUPERase-In, 4 C; UNK is unkempt and MSI1 is Musashi-1; names of the RNAs are library labels; protein concentration not given here; high values mean tight binding
row,Binder,binding signal [enrichment R]
1,B1,1.2
2,B2,2.44
3,B3,0.696
4,B4,0.528
5,B5,28.5
6,B6,0.303
7,B7,0.338
8,B8,33.9
9,B9,12.4
10,B10,0.7
11,B11,3.46
12,B12,2.12
13,B13,4.78
14,B14,0.544
15,B15,2.95
16,B16,41.4
17,B17,0.503
18,B18,0.527
19,B19,0.717
20,B20,1.52
21,B21,8
22,B22,1.6
